The nature of test [1]: NCI Yeast Anticancer Drug Screen. Data for the rad50 strain (AID 155).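 Also: 0% = growth of vehicle-only cultures of the same strain.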 The following applies: S. cerevisiae rad50 strain growth inhibition, active compounds read high. The method, boiled down: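 Vehicle-treated cultures provide the reference for the growth inhibition reported for compound-exposed, repair-deficient yeast.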
Test [2] can be described thus: NCI Yeast Anticancer Drug Screen. Data for the mec2-1 strain (AID 157). The settings on record: S. cerevisiae mec2-1 strain, active compounds read high. The method in brief: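 Growth inhibition is read against vehicle-treated controls after compound exposure of the mec2-1 yeast strain, which is defective in DNA damage repair or cell cycle control.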
The nature of test [3]: NCI Yeast Anticancer Drug Screen. Data for the sgs1 mgt1 strain (AID 161).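 Also: 0% = growth of cultures given vehicle only.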 The settings on record: S. cerevisiae sgs1 mgt1 strain, active compounds read high. The method, boiled down: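 Yeast cells carrying a defined DNA-repair defect were exposed to test compounds. Growth inhibition was measured relative to vehicle-treated controls.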
Test [4] in a line: NCI Yeast Anticancer Drug Screen. Data for the cln2 rad14 strain (AID 165).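 Also: 0% = growth equal to vehicle treated cultures.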 The following applies: S. cerevisiae cln2 rad14 strain, active compounds read high. The method, boiled down:
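Growth inhibition, relative to vehicle-treated controls, is the read-out. The test organism is a yeast strain with defined genetic alterations, cln2 rad14.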

Test [5] in a line: NCI Yeast Anticancer Drug Screen. Data for the bub3 strain (AID 167). The settings on record: S. cerevisiae bub3 mutant strain, active compounds read high. The method in brief: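 Mutant yeast screening strain plus compound; vehicle-treated cultures serve as the 0% inhibition reference.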
Test [6] can be described thus: NCI Yeast Anticancer Drug Screen. Data for the mlh1 rad18 strain (AID 175). The settings on record: S. cerevisiae mlh1 rad18 strain growth inhibition, active compounds read high. The method, boiled down: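 Cells of a genetically altered yeast strain, deficient in DNA damage repair, were treated with compound. Their growth was then compared with that of vehicle-treated cultures to give inhibition.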

[7] abbreviates: at 5.0 µM (retest, dose inferred, filed as 0.5).
The mark [8] stands for this setting: at 50.0 µM (retest, dose inferred, filed as 5.0).

This is part of a sample that, as a whole, favours compounds with a hit. Of some 79,000 tested, about 15% had one in any assay. A number with no mark means an inactive call. Calls of active or inactive are those of the source. Rule as the data show it: active = growth inhibition above about 70%; inactive = the rest.

Take `CCCCCN=C(C)C(C)=NCCCCC`: the growth inhibition was -15% in test [1] (setting [7]); 70% (active) in test [1] (setting [8]); 93.3% (active) in test [1] (at 50.0 µM); 3% in test [2] (setting [7]); 92% (active) in test [2] (setting [8]); 74.3% (active) in test [2] (at 50.0 µM). The growth inhibition in test [3] (setting [7]) was 9%; in test [3] (setting [8]) it was 50%; in test [3] (at 50.0 µM), 31.4%; in test [4] (setting [7]), -50%; in test [4] (setting [8]), 63%; in test [4] (at 50.0 µM) it was 83.7% (active). The growth inhibition in test [5] (setting [7]) was -12%; in test [5] (setting [8]), 86% (active); in test [5] (at 50.0 µM) it was 96.8% (active); in test [6] (setting [7]), -9%; in test [6] (setting [8]) it was 94% (active); in test [6] (at 50.0 µM), 95% (active).

Regarding `C[Si](C)(C)C1=C([Si](C)(C)C)C(Cl)(Cl)C1=O`, the growth inhibition is 10% in test [1] (setting [7]); 32% in test [1] (setting [8]); 12% in test [1] (at 50.0 µM); 12% in test [2] (setting [7]); 17% in test [2] (setting [8]); 9.35% in test [2] (at 50.0 µM). For the same molecule, the growth inhibition in test [3] (setting [7]) was 20%; in test [3] (setting [8]) it was 49%; in test [3] (at 50.0 µM), 72.2% (active); in test [4] (setting [7]), 6%; in test [4] (setting [8]), 40%; in test [4] (at 50.0 µM) it was 45.5%. The growth inhibition in test [5] (setting [7]) is 16%; in test [5] (setting [8]) it was 33%; in test [5] (at 50.0 µM), 29.2%; in test [6] (setting [7]), 18%; in test [6] (setting [8]), 38%; in test [6] (at 50.0 µM), 32.4%.

With `COC(=O)C(CBr)CBr`, the growth inhibition in test [1] (setting [7]) is 25%; in test [1] (setting [8]), 100% (active); in test [1] (at 50.0 µM) it was -20.9%; in test [2] (setting [7]) it was 34%; in test [2] (setting [8]) it was 99% (active); in test [2] (at 50.0 µM) it was 9.55%. The growth inhibition in test [3] (setting [7]) was 22%; in test [3] (setting [8]), 98% (active); in test [3] (at 50.0 µM) it was -5.25%; in test [4] (setting [7]) it was 21%; in test [4] (setting [8]), 99% (active); in test [4] (at 50.0 µM), 10.7%. The growth inhibition is 47% in test [5] (setting [7]); 100% (active) in test [5] (setting [8]); 5.8% in test [5] (at 50.0 µM); 39% in test [6] (setting [7]); 99% (active) in test [6] (setting [8]); -14.7% in test [6] (at 50.0 µM).

As to `Nc1ccc2c(c1)CCc1ccccc1-2`, the growth inhibition in test [1] (setting [7]) was 1%; in test [1] (setting [8]), 40%; in test [1] (at 50.0 µM) it was 83.3% (active); in test [2] (setting [7]), -27%; in test [2] (setting [8]) it was 10%; in test [2] (at 50.0 µM) it was 43.6%. The growth inhibition in test [3] (setting [7]) is 2%; in test [3] (setting [8]), 52%; in test [3] (at 50.0 µM), 89.8% (active); in test [4] (setting [7]) it was -5%; in test [4] (setting [8]), 8%; in test [4] (at 50.0 µM), 50.4%. The growth inhibition was -7% in test [5] (setting [7]); 65% in test [5] (setting [8]); 81.5% (active) in test [5] (at 50.0 µM); 2% in test [6] (setting [7]); 45% in test [6] (setting [8]); 86.5% (active) in test [6] (at 50.0 µM).

Regarding `Cc1ccc(S(=O)(=O)C2C=CC=CC=C2)cc1`, the growth inhibition in test [1] (setting [7]) was -156%; in test [1] (setting [8]), 84% (active); in test [1] (at 50.0 µM), 76.8% (active); in test [2] (setting [7]) it was -51%; in test [2] (setting [8]) it was 54%; in test [2] (at 50.0 µM), 86% (active). The growth inhibition is -64% in test [3] (setting [7]); 77% (active) in test [3] (setting [8]); 14.7% in test [3] (at 50.0 µM); -62% in test [4] (setting [7]); 42% in test [4] (setting [8]); 52% in test [4] (at 50.0 µM). Further, the growth inhibition in test [5] (setting [7]) was -71%; in test [5] (setting [8]) it was 66%; in test [5] (at 50.0 µM), 71% (active); in test [6] (setting [7]), -140%; in test [6] (setting [8]), 87% (active); in test [6] (at 50.0 µM), 82% (active).

The values above are taken from PubChem BioAssay (NCI).
